# In PubChem BioAssay AID624305 (National Center for Advancing Translational Sciences (NCATS), 2012):
# Inconclusive results are not listed. Values without a mark were called inactive. The source made the active and inactive calls. Calls follow the shape of the dose curve; as a rule, active = well fitted activation curve with a large enough effect; inconclusive = small, poorly fitted or top-dose-only effect; inactive = no such curve, though single readings can be large or run the other way.
# Assay: qHTS assay for re-activators of p53 using a Luc reporter: Hit Validation; also: nearly all actives have a fitted effect of over 75% in size; as to activation: 0% is about no effect
# Settings: p53-responsive luciferase reporter cells, luminescence, H1299 line expressing heat-sensitive Ala138Val p53; series mostly up to 46.1 µM; activation: at the top concentration
# From the text: The p53 tumor suppressor plays a key role in suppression of tumorigenesis and in human carcinogenesis. It is frequently found inactivated in human cancers, mainly by point mutation. These point mutations are found in a wide variety of human cancers and a majority of them affect the DNA binding domain of the protein. The point mutations either alter native p53 conformation or abolish DNA contact. Additionally, cancer cells with p53 mutations are more resistant to chemo-radiation therapies.
# In order to find activators to reactivate this important protein, a cell-based screen for p53-dependent luciferase-reporter expression was developed. A p53-null H1299 lung cancer cell line was stably co-transfected with a temperature sensitive p53 mutant, p53-A138V, and a p53-responsive BP100-luciferase reporter. This cell model has previously been characterized in a gene chip profiling experiment for p53 activation. By lowering the culture temperature from 37 deg C (mutant p53 conformation) to 32 deg C (w.t. p53 conformation), a 30-60 fold increase in activation of luciferase activity is observed. At assay temperate, 37 deg C, basal reporter expression is very low and after the addition of detection reagent, a luminescent read-out is carried out. This is the hit validation assay, confirming the hits identified from the primary screen.
# NIH Chemical Genomics Center [NCGC]
# NIH Molecular Libraries Probe Production Centers Network [MLPCN]
# Assay Provider (PI): Yi Sung, University of Michigan at Ann Arbor
# 5ul of 1000 cells per well are dispensed in all wells except column 4, into white solid-bottom TC-treated Kalypsys plates. The cells are kept in Opti-MEM and supplemented with 10% FBS and dispensed using a Multidrop (Thermo). Then using the Kalypsys pin-tool, 23nl of compounds are pinned. The compounds are starting concentration at 10mM, with 1:5 dilution, 4 points, and the control compound nocodazole is pinned in column 1 at 25mM, 1:3 dilution, in duplicate, 25mM nocodazole is pinned in column 2. Please note, all concentrations are working concentrations. 5ul of 1pM purified luciferase enzyme is dispensed using the Kalypsys dispenser in column 4. Plates are incubated for 24 hrs at 37 deg C, 5% CO2, and 95% humidity. Then 4ul of the detection reagent Amplite (ABD Bioquest) is added using the Kalypsys dispenser. Plates are incubated for 10 min at ambient room temperature and are then read on the ViewLux (Perkin Elmer) using a clear filter for a luminescent read-out.
# Potency is read from the fitted curve at half-maximal effect.
SMILES,Potency,activation
c1ccc(-c2csc(Nc3ncccn3)n2)cc1,2.31 µM (active),–
Cn1cc(Cl)c(C(=O)Nc2nc3ccccc3s2)n1,0.231 µM (active),–
C/C(=N\NC(=S)NC(C)C)c1ccc(Cl)s1,–,14.1%
Cc1ccc(NC(=O)C2CCCO2)cc1[N+](=O)[O-] (stereo not given),–,12%
O=C(NC12CC3CC(CC(C3)C1)C2)c1ccc(-c2cccc(Cl)c2)o1,23.1 µM (active),–
COc1ccc(C(=O)N=c2nc3ccccn3s2)cc1,0.092 µM (active),–
COc1ccc2c(=O)c(-c3nc(C)cs3)coc2c1,2.06 µM (active),–
Cc1cccc(-n2c(O)c(C=Nc3ccccc3N)c(=O)[nH]c2=O)c1,–,39.1%
COc1cccc(NC(=O)CCN2CCOCC2)c1,–,-2.6%
Cc1cccc(NC(=O)c2oc3c(c2C)C(=O)CC(C)(C)C3)n1,–,34.9%
COc1ccc(-n2cnc3c(cnn3CCC#N)c2=N)cc1,–,25.5%
O=C(NCCC1=CCCCC1)c1ccc([N+](=O)[O-])cc1,2.59 µM (active),–
Cc1ccc2nc(-c3ccc(NC(=O)CN4C(=O)c5ccccc5C4=O)cc3)sc2c1,5.17 µM (active),–
COC(=O)c1nn(-c2ccc(-c3ccccc3)cc2)cc1O,0.092 µM (active),–
CN1CCN(C(=O)c2cc3ccccc3cc2O)CC1,–,17.7%
COc1cccc(/C=C2\Oc3ccc(O)cc3C2=O)c1O,–,-18.8%
O=C(CC1NC2CCCCC2NC1=O)Nc1ccc2c(c1)OCO2 (stereo not given),–,9.38%
CC(/C=C/c1ccccc1)=N/O,–,21.9%
O=C1CCCC(O)=C1N=Nc1ccc2c(c1)OCO2,23.1 µM (active),–
CNc1ccc(/C=C/C(=O)c2ccc(C)cc2)cc1[N+](=O)[O-],–,15.1%

SMILES,Potency,activation
COC(=O)c1sccc1N/N=C/c1cccc(OC)c1O,0.146 µM (active),–
CCCCCCC[C@@H](C/C=C/CCC(=O)N(C)C/C(=C/Cl)C/C(=C\C(=O)N1CC(OC)=CC1=O)OC)OC,5.8 µM (active),–
Cc1ccc(OCCCNCCO)c(Br)c1,–,39.1%
O=C(CN1C(=O)NC2(CCCc3ccccc32)C1=O)c1ccc(F)cc1 (stereo not given),–,-10.9%
CC(=O)c1c(C)[nH]c(C(=O)OCC(=O)c2ccc(C)s2)c1C,–,44.3%
Cc1ccc(C(=O)Nc2cnc3sc(C)nn3c2=O)cc1,6.51 µM (active),–
O=C(CSc1nnc(-c2ccc(O)cc2)o1)Nc1ccc2c(c1)OCCO2,8.2 µM (active),–
Cc1ccc(CSc2nc3ccncc3[nH]2)cc1,–,-42.2%
O=C(c1ccccc1)n1c(=S)nc2ccccn21,0.164 µM (active),–
N#C/C(=C\c1ccc(OCc2ccc(Br)cc2)cc1)C(=O)Nc1cccc(C(=O)O)c1,2.91 µM (active),–
CCN1CCc2c(sc(NC(=O)c3ccc(S(=O)(=O)N4CCCC4)cc3)c2C(=O)NC)C1,–,8.85%
O=C(NCc1ccco1)c1noc2c1CCCC2,–,56.8%
N#CC1(c2ccc(NC(=O)c3ccccc3F)cc2)CCCC1,1.64 µM (active),–
Cc1cc(Oc2ccccc2)nc(-c2ccccc2O)n1,–,13%
CCSc1nnc(SCC(=O)NC2CCCCC2)s1,–,-8.33%
CCc1cc(C(=O)c2ccc(C)cc2)c(NC(=O)CCl)s1,–,11.5%
COc1cc(NC(=O)CSCc2ccc(Cl)cc2)c(C(=O)O)cc1OC,–,-13%
O=C(Nc1cccc(N=Cc2cc(Cl)cc(Br)c2O)c1)c1ccco1,–,6.77%
CCCCC(=O)NC(c1ccc(Cl)cc1Cl)c1ccc2cccnc2c1O (stereo not given),20.6 µM (active),–
N#Cc1nc(COc2ccccc2)oc1N1CCOCC1,–,-9.38%
